# Experimental data: the supplement of paper PMC11417369
# Over roughly 25,000 sequences, “ln(normalized median fluorescence intensity)” has its median near 6.7; the highest 2% begin near 10. This excerpt belongs to a sample that is enriched for the highest values.
# Tested on: PfHDP1 homeodomain (GST-tagged)
# Test: gcPBM binding intensity (ln(normalized median fluorescence intensity)); higher = stronger DNA binding
# Method in brief: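 In this array assay, P. falciparum DNA-binding domains with a GST tag, expressed in E. coli, were applied for 1 h to primer-extended double-stranded 36-bp intergenic genomic probes and negative controls on an Agilent 4 × 180k array. Bound protein was visualised with Alexa488 anti-GST antibody at 488 nm. Binding intensity is the highest Masliner-normalised natural-log median intensity across replicate spots of either probe orientation.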
row,Sequence,gcPBM binding intensity (ln)
1,TATCCTAACTTTAGATGTACACAAATAAAAAAAAAA [XGTACX_site4491],6.32
2,ATAAATAATTATATATGTACACATTATGAATGGATA [XGTACX_site8336],6.74
3,TTTATTTATATTTATACACACAAACATAATACTACT [CACACA_site7039],6.82
4,TATTATAATATATTTGTGCACATAATACCTCCGCTA [GTGCAC_site9570],10.9
5,CAGTTGTTAATTTGTGTGCACCAAATATTATACATA,10.5
6,GAAATTAAATGACATACACACTATATTATAGATTTT [CACACA_site7468],6.23
7,TTTTTCTTTCTCTATTGTACACATGGAAACACATAA [XGTACX_site4601],7.56
8,CATTATGTCATAAATGCACACATATATATATACATA [CACACA_site8454],9.98
9,CTTATATTAATTATTACACACATATTTATAAATGCA [CACACA_site6501],6.66
10,AAAAGAAAAAAAAAAAAAAAAAAAATTAAAATATAA [CACACA_negctrl_site17],5.65
11,AAAAGGAGAAATATTGCACACGTGCAAAATGGTATG [CACACA_site4300],11
12,ACATAAAATAAATATACACACATATGTATATATTAT [CACACA_site3041],6.59
13,TGTAATAATTATTGCACGCACACAAAAACCTATAGA [CACACA_site2932],10.2
14,GTTTATTTATTTTATGTGCACATATAACAAAAAAAA,10.7
15,CACACCATATAATATATATATATGTATATATTTATA [CACACA_negctrl_site397],6.58
16,ATAACATTCTATGTTGCACACAAAGAGAAAAATTTA [CACACA_site9322],9.12
17,TATATATATATATATTTTTTTTTTTTATGCACATGG [CACACA_negctrl_site1573],10.1
18,AATTAATAAAAAAGGTGTACAGTAAATGCAATAATC [XGTACX_site7956],8.08
19,TAATGTACATAAACCGCACACATATAAAAAAATAAA [CACACA_site2851],6.79
20,TTTTAAATAATACATACATGCATATATACACATATA [TGCATGCA_site8],6.58
21,AATAATTTTTTAAACACACACACATATATATATATA [CACACA_site95],9.08
22,ATTATATATATATATACACACACACCCTAAAAATAT [CACACA_site8463],7.22
23,ACATTAACATTGTTGGTGCAAAATTAATATGTTTTT [GTGCAC_site9673],10.7

row,Sequence,gcPBM binding intensity (ln)
1,AATATTATTTATATTTGTACACAGTAATATAAAATA [XGTACX_site4884],6.25
2,AACATATAAAAATGTGCACACACACCCATATATATA [CACACA_site1525],10.7
3,TATATATATATGTGCACACCAATTGTATGTAATATA [CACACA_site3889],10.6
4,AAAAGGAAGATATATACACACATACAAATATTTATA [CACACA_site7093],6.71
5,GATGATACACAGGTGTTGCACTTAAATGCAGTTCTT [GTGCAC_site9627],8.13
6,TCATAAACATTATGCACACAAAAATAAAAAAAAATA [CACACA_site1115],10.2
7,GAAAAAAGGAAATAAAGAAAAAAAAAAATGAAATAT [XGTACX_negctrl_site318],6.22
8,TTTTTTTTTTATTAATGTACAAGATATATAATGTTA [XGTACX_site4809],6.16
9,AATTATAATTAATAGAGTACTGAATATATATATATA [XGTACX_site8683],8.9
10,TTCTTTTTCCAATTTGCACACCACAAAATTATATAT [CACACA_site2909],10.6
11,GTTTTTAATGTTTTGACATGCAATATTAAAAATAAT [TGCATGCA_site174],6.57
12,AGTCTGAATAAAATTACACACATATACCTATAAATA [CACACA_site6929],6.4
13,CAGATAAGATTTTGTGGTACTATTTATTAAATTAGA [XGTACX_site2644],6.06
14,AAACAATTATTATATTGTACATATATTACATTATTA [XGTACX_site1089],6.23
15,TTTTATATTTTATGCACACTTATAAGAAATATGTAC [CACACA_site3040],10.6
16,TATGTATGTTAGTGTGCACACATAAATATTATATAT [CACACA_site9121],11.1
17,TTTGTATTACGTTTGTGTACATATACAATGTGTTTT [XGTACX_site7708],6.38
18,CCATGTCAAACATTTGCACACAAAAAAATAAAAATT [CACACA_site4546],9.71
19,TATGAAATATCGTGCACACACGAATAATATAAGAAT [CACACA_site4842],9.21
20,ATTAATAATGAGTTATGTACATACATATTTTAAGAT [XGTACX_site7543],6.75
21,AGTAGTCTGGAGAAGAGTACACAGTATCTGGTAACA [XGTACX_site2032],6.02
22,CATACATATATTATTGCACACATATAAAATACCCCC [CACACA_site9292],10.4
